Measurements reported in PubChem BioAssay (EPA / NIEHS).
Results filed as inconclusive are left out. Calls of active or inactive are those of the source. Rule for the calls, unless noted: active = hit-call score of the fitted dose curve at least 0.9, where 1 is the maximum; inconclusive = response in the unintended direction; inactive = score below 0.9.

Assays:
[1] = BSK_SAg_Proliferation: Cell Proliferation Assessment in the BioMAP Diversity Plus: SAg Assay (AID 2283095; active = hit-call score of the fitted dose curve at least 0.9, where 1 is the maximum; inactive = score below 0.9;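 note: relative cell number as total protein by SRB absorbance in sub-confluent culture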); conditions: primary human HUVEC with PBMC
Summary of the method: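 HUVEC/PBMC co-culture, 96-well. TCA-fixed (10%), 0.1% SRB stain, A560 at 96 h. Protein content used as viability readout; bidirectional fitting vs DMSO control.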

[2] = BSK_SAg_SRB: Viability Assessment in the BioMAP Diversity Plus: SAg Assay (AID 2283096; active = hit-call score of the fitted dose curve at least 0.9, where 1 is the maximum; inactive = score below 0.9;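 note: cells read one day after compound addition; hits may be either gain or loss of signal compared with DMSO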); conditions: primary human HUVEC with PBMC
Summary of the method: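 Compounds were added to a human vascular co-culture of umbilical vein endothelium and PBMC. After 24 h, parallel cultures were fixed with 10% TCA, stained with 0.1% sulforhodamine B and read at 560 nm. Gain or loss of signal was fitted relative to DMSO.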

[3] = target: human CYP2A6, CYP2A6 (gene 1548) (UniProt P11509); assay: NVS_ADME_hCYP2A6: NovaScreen (NVS) CYP450-related Enzyme Activity (ADME) Assay for human CYP2A6 (AID 2283099)
Chain of human CYP2A6, CYP2A6 (gene 1548) (P11509 whole entry, looked up): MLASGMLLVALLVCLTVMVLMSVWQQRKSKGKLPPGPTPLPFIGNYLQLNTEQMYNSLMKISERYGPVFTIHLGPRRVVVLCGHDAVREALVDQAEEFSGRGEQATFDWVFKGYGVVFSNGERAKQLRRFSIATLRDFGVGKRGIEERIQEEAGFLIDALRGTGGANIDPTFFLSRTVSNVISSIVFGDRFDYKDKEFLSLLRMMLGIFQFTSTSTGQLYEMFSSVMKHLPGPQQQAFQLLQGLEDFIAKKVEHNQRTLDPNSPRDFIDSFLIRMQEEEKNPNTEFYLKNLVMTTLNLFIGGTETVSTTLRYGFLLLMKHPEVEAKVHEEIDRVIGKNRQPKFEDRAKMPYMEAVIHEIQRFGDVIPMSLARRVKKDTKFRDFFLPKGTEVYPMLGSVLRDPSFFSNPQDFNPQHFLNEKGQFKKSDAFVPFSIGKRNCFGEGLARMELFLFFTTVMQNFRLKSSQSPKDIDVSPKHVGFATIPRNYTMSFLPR
Summary of the method: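 Insect-cell-expressed human CYP2A6 enzyme activity measured by fluorescence intensity 0.5 hour post-dosing. Compounds screened at 10 uM in duplicate, then hits tested singly in concentration series (max 20 uM); acetonitrile baseline.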

[4] = target: human CYP1A1, CYP1A1 (gene 1543) (UniProt P04798); assay: NVS_ADME_hCYP1A1: NovaScreen (NVS) CYP450-related Enzyme Activity (ADME) Assay for human CYP1A1 (AID 2283100)
Chain of human CYP1A1, CYP1A1 (gene 1543) (P04798 whole entry, looked up): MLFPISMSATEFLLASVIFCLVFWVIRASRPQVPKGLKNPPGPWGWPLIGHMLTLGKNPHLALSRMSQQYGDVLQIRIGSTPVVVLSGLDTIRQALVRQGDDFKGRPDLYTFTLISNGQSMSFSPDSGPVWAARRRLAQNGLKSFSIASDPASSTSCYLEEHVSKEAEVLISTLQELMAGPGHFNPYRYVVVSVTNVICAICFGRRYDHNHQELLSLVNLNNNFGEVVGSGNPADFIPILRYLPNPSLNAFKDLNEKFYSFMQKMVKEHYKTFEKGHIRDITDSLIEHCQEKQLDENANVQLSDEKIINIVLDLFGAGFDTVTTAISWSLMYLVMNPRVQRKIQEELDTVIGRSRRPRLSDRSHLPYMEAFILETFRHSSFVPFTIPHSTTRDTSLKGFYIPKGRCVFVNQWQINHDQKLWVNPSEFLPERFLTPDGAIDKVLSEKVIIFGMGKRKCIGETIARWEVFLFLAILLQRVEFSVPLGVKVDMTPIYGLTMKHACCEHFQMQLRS
Summary of the method: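 Read-out: fluorescence intensity from enzymatic turnover of substrate by recombinant CYP1A1, loss of signal indicating inhibition. Incubation 1 h post-dose. Primary single-point 10 uM in duplicate; actives rerun singly with top concentration 20 uM.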

[5] = target: human CYP2B6, CYP2B6 (gene 1555) (UniProt P20813); assay: NVS_ADME_hCYP2B6: NovaScreen (NVS) CYP450-related Enzyme Activity (ADME) Assay for human CYP2B6 (AID 2283101)
Chain of human CYP2B6, CYP2B6 (gene 1555) (P20813 whole entry, looked up): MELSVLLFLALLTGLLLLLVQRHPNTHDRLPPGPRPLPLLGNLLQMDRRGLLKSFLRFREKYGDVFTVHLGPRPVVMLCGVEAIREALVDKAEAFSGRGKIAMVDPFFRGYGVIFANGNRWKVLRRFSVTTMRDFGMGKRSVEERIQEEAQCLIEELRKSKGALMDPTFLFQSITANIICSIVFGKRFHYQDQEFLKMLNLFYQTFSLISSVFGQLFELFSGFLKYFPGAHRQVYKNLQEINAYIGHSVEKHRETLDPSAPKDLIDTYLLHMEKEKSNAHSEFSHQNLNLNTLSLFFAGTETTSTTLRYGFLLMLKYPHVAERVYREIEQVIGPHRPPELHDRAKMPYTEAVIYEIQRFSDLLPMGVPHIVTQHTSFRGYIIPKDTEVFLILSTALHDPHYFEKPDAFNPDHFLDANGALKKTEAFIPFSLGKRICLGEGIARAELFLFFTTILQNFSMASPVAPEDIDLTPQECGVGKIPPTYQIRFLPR
Summary of the method: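 Recombinant human CYP2B6 with fluorogenic substrate, read by fluorescence intensity 1 h after dosing. Primary screen in duplicate at 10 uM, actives followed in concentration series; signal loss relative to acetonitrile control.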

[6] = target: Cytochrome P450 2C19 (Homo sapiens) (UniProt P33261); assay: NVS_ADME_hCYP2C19: NovaScreen (NVS) CYP450-related Enzyme Activity (ADME) Assay for human CYP2C19 (AID 2283113);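 for AC50: potency for inhibition seen as loss of fluorescent signal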
Summary of the method: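 Recombinant insect-cell-expressed enzyme, fluorescent substrate, 1 h after chemical addition, fluorescence intensity. Baseline = acetonitrile vehicle; activity scored as signal loss. Primary HTS single concentration 10 uM, duplicate; actives retested in concentration series.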

[7] = target: human CYP2D6, CYP2D6 (gene 1565) (UniProt P10635); assay: NVS_ADME_hCYP2D6: NovaScreen (NVS) CYP450-related Enzyme Activity (ADME) Assay for human CYP2D6 (AID 2283107)
Chain of human CYP2D6, CYP2D6 (gene 1565) (P10635 whole entry, looked up): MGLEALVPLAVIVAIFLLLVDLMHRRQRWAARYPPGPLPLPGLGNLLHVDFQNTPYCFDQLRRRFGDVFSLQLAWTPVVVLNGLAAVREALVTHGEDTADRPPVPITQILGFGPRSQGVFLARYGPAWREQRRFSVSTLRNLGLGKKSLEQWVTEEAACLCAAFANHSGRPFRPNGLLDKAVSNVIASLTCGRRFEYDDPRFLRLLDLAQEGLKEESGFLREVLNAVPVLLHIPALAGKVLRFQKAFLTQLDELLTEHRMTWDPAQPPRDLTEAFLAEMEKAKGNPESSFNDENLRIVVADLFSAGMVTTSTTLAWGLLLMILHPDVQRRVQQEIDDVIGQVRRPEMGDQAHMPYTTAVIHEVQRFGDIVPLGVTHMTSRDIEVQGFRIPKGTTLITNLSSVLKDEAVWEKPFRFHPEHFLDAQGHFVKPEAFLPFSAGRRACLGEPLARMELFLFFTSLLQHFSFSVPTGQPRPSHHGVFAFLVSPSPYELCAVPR
Summary of the method: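 Fluorescence intensity read 1 h post-dosing; insect-cell-expressed recombinant protein with fluorogenic substrate, no cells. Activity is scored as signal loss relative to acetonitrile baseline, first at a single 10 uM concentration in duplicate, then as concentration series for confirmed actives.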

[8] = target: Cytochrome P450 3A4 (Homo sapiens) (UniProt P08684); assay: NVS_ADME_hCYP3A4: NovaScreen (NVS) CYP450-related Enzyme Activity (ADME) Assay for human CYP3A4 (AID 2283110)
Chain of Cytochrome P450 3A4 (Homo sapiens) (P08684 whole entry, looked up): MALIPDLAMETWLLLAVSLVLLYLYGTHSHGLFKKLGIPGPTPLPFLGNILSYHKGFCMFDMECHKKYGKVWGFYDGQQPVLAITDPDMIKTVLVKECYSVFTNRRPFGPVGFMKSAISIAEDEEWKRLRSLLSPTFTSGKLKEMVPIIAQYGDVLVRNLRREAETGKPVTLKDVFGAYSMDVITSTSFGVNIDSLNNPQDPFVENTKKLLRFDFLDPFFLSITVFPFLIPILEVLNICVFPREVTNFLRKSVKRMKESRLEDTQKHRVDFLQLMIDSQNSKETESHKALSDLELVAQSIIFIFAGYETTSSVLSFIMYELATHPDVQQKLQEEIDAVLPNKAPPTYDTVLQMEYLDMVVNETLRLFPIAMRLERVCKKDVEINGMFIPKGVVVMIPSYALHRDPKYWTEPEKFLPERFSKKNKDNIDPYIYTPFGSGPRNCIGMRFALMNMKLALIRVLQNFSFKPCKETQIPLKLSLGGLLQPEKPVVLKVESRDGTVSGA
Summary of the method: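 Recombinant CYP3A4 from insect cells, fluorescence enzyme read-out, 0.33 h after chemical addition. Acetonitrile = negative control/baseline. Primary HTS: 10 uM in duplicate; actives re-tested in concentration series.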

[9] = target: human Casein Kinase 1-delta (CK1D), CSNK1D (gene 1453) (UniProt P48730); assay: NVS_ENZ_hCK1D: NovaScreen (NVS) Enzymatic Assay for human Casein Kinase 1-delta (CK1D) (AID 2283148)
Chain of human Casein Kinase 1-delta (CK1D), CSNK1D (gene 1453) (P48730 whole entry, looked up): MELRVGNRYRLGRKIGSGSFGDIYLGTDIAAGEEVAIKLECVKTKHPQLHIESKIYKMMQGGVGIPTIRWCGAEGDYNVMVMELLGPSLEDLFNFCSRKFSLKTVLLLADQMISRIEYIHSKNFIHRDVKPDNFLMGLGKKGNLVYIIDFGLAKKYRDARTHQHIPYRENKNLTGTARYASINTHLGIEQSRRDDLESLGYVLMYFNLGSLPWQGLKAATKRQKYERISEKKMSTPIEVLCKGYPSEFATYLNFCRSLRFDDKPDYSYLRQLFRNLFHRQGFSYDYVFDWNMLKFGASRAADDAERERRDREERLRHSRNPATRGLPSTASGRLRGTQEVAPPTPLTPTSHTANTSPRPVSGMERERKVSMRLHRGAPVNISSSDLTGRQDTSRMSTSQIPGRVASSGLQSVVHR
Summary of the method: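 Recombinant human CK1-delta, cell-free; fluorescent substrate with electrophoretic mobility-shift separation of product, read 1 h after dosing. Single 25 uM duplicate screen, then concentration-response up to 50 uM; loss of signal vs DMSO.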

[10] = target: human CYP19A1, CYP19A1 (gene 1588) (UniProt P11511); assay: NVS_ADME_hCYP19A1: NovaScreen (NVS) CYP450-related Enzyme Activity (ADME) Assay for human CYP19A1 (AID 2283098);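 note: potency for inhibitors seen as loss of fluorescent enzyme signal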
Summary of the method: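 Fluorescence intensity read-out; activity taken as signal loss relative to acetonitrile vehicle. Extracted enzyme, specific substrate, no cells, 0.5 h exposure. Duplicate single-point screen at 10 uM, then concentration–response follow-up for actives.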

[11] = target: human CYP2C9, CYP2C9 (gene 1559) (UniProt P11712); assay: NVS_ADME_hCYP2C9: NovaScreen (NVS) CYP450-related Enzyme Activity (ADME) Assay for human CYP2C9 (AID 2283108)
Chain of human CYP2C9, CYP2C9 (gene 1559) (P11712 whole entry, looked up): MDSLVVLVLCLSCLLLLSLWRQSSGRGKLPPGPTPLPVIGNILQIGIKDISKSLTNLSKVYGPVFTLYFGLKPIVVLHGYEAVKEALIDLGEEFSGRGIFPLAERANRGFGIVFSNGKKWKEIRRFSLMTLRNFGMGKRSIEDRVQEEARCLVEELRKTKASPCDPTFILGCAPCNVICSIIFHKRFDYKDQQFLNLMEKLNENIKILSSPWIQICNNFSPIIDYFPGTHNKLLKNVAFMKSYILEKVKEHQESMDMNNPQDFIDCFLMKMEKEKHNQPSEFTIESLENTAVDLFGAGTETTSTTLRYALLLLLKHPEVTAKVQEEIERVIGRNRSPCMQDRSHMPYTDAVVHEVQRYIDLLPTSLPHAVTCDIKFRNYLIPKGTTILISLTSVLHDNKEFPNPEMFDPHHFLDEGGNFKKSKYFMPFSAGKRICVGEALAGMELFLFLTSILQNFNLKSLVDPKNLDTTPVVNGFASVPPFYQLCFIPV
Summary of the method: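 Recombinant human CYP2C9 expressed in SF9 cells, fluorogenic substrate, fluorescence read 0.75 h after dosing. Chemicals first run in duplicate at 10 uM, with actives followed in concentration series; loss of signal versus acetonitrile baseline.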

[12] = target: human Acid Phosphatase 1 (ACP1), ACP1 (gene 52) (UniProt P24666); assay: NVS_ENZ_hACP1: NovaScreen (NVS) Enzymatic Assay for human Acid Phosphatase 1 (ACP1) (AID 2283136)
Chain of human Acid Phosphatase 1 (ACP1), ACP1 (gene 52) (P24666 whole entry, looked up): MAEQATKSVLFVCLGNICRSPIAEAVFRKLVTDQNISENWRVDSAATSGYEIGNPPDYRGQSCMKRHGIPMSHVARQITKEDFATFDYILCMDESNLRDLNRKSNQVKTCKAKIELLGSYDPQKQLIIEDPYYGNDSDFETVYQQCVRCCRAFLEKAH
Summary of the method: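 Cell-free fluorescence read-out of phosphatase activity, substrate and product separated by mobility shift, taken 1.5 h after compound addition; protein produced in Sf9. Single 25 uM duplicate screen, followed by concentration series for actives, scored as signal loss relative to DMSO.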

[13] = target: human Caspase 5 (CASP5), CASP5 (gene 838) (UniProt P51878); assay: NVS_ENZ_hCASP5: NovaScreen (NVS) Enzymatic Assay for human Caspase 5 (CASP5) (AID 2283137)
Chain of human Caspase 5 (CASP5), CASP5 (gene 838) (P51878 whole entry, looked up): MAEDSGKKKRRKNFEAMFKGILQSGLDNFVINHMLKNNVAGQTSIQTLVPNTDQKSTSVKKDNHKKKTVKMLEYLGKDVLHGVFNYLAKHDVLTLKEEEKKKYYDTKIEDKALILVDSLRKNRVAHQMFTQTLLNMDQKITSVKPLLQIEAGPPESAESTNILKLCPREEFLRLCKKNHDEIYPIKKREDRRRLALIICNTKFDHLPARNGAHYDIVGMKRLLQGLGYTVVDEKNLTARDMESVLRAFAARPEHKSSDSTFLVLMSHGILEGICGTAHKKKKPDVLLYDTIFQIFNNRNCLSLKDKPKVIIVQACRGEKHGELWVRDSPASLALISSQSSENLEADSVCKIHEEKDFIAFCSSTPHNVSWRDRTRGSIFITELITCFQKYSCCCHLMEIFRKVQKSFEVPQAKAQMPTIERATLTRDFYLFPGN
Summary of the method: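 Fluorescent substrate readout of CASP5 activity (loss-of-signal), measured 2 h post-dose. Protein expressed in E. coli. Primary screen duplicate at 25 uM; actives meeting threshold (e.g., 30% inhibition) rerun singleton, max 50 uM.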

[14] = target: human Beta-secretase (BACE), BACE1 (gene 23621) (UniProt P56817); assay: NVS_ENZ_hBACE: NovaScreen (NVS) Enzymatic Assay for human Beta-secretase (BACE) (AID 2283140);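 note: hits are inhibitors that reduce fluorescent substrate signal versus DMSO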
Chain of human Beta-secretase (BACE), BACE1 (gene 23621) (P56817 whole entry, looked up): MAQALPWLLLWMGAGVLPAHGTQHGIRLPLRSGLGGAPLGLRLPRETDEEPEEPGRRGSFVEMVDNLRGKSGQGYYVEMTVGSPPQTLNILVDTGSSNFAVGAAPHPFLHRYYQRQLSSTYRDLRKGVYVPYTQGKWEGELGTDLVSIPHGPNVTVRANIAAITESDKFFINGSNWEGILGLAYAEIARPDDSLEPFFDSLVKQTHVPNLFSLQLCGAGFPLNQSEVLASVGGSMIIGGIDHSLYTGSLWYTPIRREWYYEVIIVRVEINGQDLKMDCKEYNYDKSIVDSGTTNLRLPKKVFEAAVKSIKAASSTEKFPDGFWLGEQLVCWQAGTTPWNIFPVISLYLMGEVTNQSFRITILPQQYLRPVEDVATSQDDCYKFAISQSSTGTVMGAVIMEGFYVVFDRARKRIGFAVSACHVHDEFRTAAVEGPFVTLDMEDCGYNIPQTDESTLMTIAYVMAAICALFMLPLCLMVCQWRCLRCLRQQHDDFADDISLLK
Summary of the method: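 SF9-expressed enzyme, cell-free; fluorescent substrate readout after 1 h. Screened at 25 uM single concentration, duplicate; hits retested in concentration series. Activity relative to DMSO baseline, loss-of-signal.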

[15] = target: human CYP1A2, CYP1A2 (gene 1544) (UniProt P05177); assay: NVS_ADME_hCYP1A2: NovaScreen (NVS) CYP450-related Enzyme Activity (ADME) Assay for human CYP1A2 (AID 2283102);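 note: potency for inhibition since loss of fluorescence marks reduced CYP1A2 activity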
Summary of the method: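 Fluorescence-intensity enzyme activity read-out, taken 0.5 h post-dosing, using insect-cell-derived recombinant CYP1A2 and specific fluorescent substrate. Acetonitrile served as negative control/baseline. Single-concentration duplicate screen at 10 uM, then concentration-response follow-up.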

Measured: AC50

CN(C)c1ccc(Cc2ccc(N(C)C)cc2)cc1
active: [1] 30.9 µM | [5] 1.02 µM | [6] 0.727 µM
inactive: [2] | [3] | [4]

CCOC(=O)COc1ccc2c(c1)CC(NCC(O)c1cccc(Cl)c1)CC2 (configuration not stated)
active: [1] 31.7 µM | [2] 27.2 µM | [7] 2.51 µM | [6] 5.22 µM
inactive: [4] | [8] | [9]

CC1=CC(=O)CC(C)(C)C1
inactive: [1] | [2] | [3]

O=c1[nH]c2ccc(S(=O)CCN3CCC(Cc4ccc(F)cc4)CC3)cc2o1 (configuration not stated)
inactive: [1] | [2]
active: [7] 1.3 µM

CCCCCCCCO
inactive: [1] | [2]

CCOC(=O)c1ccc(C2CCC(NC[C@H](O)COc3ccc(O)c(NS(C)(=O)=O)c3)CC2)cc1 (some centres not stated)
active: [1] 14.4 µM | [2] 26.3 µM | [10] 0.513 µM | [11] 2.14 µM | [6] 1.74 µM
inactive: [5] | [8]

O=P(OC(CCl)CCl)(OC(CCl)CCl)OC(CCl)CCl
active: [1] 25.3 µM | [5] 6.54 µM | [8] 6.65 µM | [6] 6.38 µM | [14] 8.73 µM
inactive: [2] | [3] | [11] | [12] | [13]

CCOCCO
inactive: [1] | [2] | [3]

Nc1nc2ncc(CNc3ccc(C(=O)N[C@@H](CCC(=O)O)C(=O)O)cc3)nc2c(=O)[nH]1
active: [9] 11.4 µM
inactive: [1] | [2] | [3] | [12] | [14]

CC(=O)OCCC(C)C
active: [11] 8.59 µM
inactive: [1] | [2] | [4] | [5] | [7] | [8]

O=C(OC[C@H]1O[C@@H](OC(=O)c2cc(O)c(O)c(OC(=O)c3cc(O)c(O)c(O)c3)c2)[C@H](OC(=O)c2cc(O)c(O)c(OC(=O)c3cc(O)c(O)c(O)c3)c2)[C@@H](OC(=O)c2cc(O)c(O)c(OC(=O)c3cc(O)c(O)c(O)c3)c2)[C@@H]1OC(=O)c1cc(O)c(O)c(OC(=O)c2cc(O)c(O)c(O)c2)c1)c1cc(O)c(O)c(OC(=O)c2cc(O)c(O)c(O)c2)c1
active: [1] 6.18 µM | [2] 9.72 µM | [15] 2.01 µM | [11] 3.05 µM | [6] 2.34 µM | [13] 0.136 µM | [14] 3.11 µM

CC/C(=C\C(=N/O)C(N)=O)C(C)[N+](=O)[O-] (configuration not stated)
active: [1] 20 µM
inactive: [2]

CC(C)=CCCC(C)=CC=O
inactive: [1] | [2] | [3] | [6]
